Data published in PubChem BioAssay (NCI).
This is part of a sample that, as a whole, favours compounds with a hit. Of some 83,000 tested, about 20% had one in any assay.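 Percent growth is the endpoint: 0 to 100 indicates growth inhibition (40 means 60% inhibition), 0 means no net growth, and negative values indicate cell death.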 Active and inactive are the calls of the source. Rule for the calls: active = growth percent below 10; inactive = the rest.

Columns and labels:
Test in all cases: NCI-60 one-dose screen, 48 h (100 = growth as untreated, 0 = no growth, -100 = all killed)
Conditions in all cases: 10 µM unless noted
SK-MEL-2 melanoma = tested on: SK-MEL-2 melanoma
EKVX NSCLC = tested on: EKVX NSCLC
SN12C renal = tested on: SN12C renal
UO-31 renal = tested on: UO-31 renal
TK-10 renal = tested on: TK-10 renal
ACHN renal = tested on: ACHN renal
CAKI-1 renal = tested on: CAKI-1 renal
A498 renal = tested on: A498 renal
CCRF-CEM leukemia = tested on: CCRF-CEM leukemia
MOLT-4 leukemia = tested on: MOLT-4 leukemia
SR leukemia = tested on: SR leukemia
RPMI-8226 leukemia = tested on: RPMI-8226 leukemia
OVCAR-8 ovarian = tested on: OVCAR-8 ovarian
OVCAR-5 ovarian = tested on: OVCAR-5 ovarian
OVCAR-4 ovarian = tested on: OVCAR-4 ovarian
SK-OV-3 ovarian = tested on: SK-OV-3 ovarian
IGROV1 ovarian = tested on: IGROV1 ovarian
OVCAR-3 ovarian = tested on: OVCAR-3 ovarian
NCI/ADR-RES ovarian = tested on: NCI/ADR-RES ovarian
HS 578T breast = tested on: HS 578T breast

Measured: growth

CCOC(=O)c1cnc2ccc(OC)cc2c1Nc1cccc(S(=O)(=O)NC)c1
inactive: SK-MEL-2 melanoma 102% | EKVX NSCLC 104% | SN12C renal 92.9% | UO-31 renal 93.6% | TK-10 renal 110% | ACHN renal 91.5% | CAKI-1 renal 89.4% | A498 renal 95.9% | CCRF-CEM leukemia 93% | MOLT-4 leukemia 99.2% | SR leukemia 95.6% | RPMI-8226 leukemia 51.6% | OVCAR-8 ovarian 100% | OVCAR-5 ovarian 102% | OVCAR-4 ovarian 104% | SK-OV-3 ovarian 113% | IGROV1 ovarian 113% | OVCAR-3 ovarian 103% | NCI/ADR-RES ovarian 90%

CC[n+]1ccc2c(c1)C(=O)c1nccc3c1c-2nc1ccccc13
active: SK-MEL-2 melanoma -34% | SN12C renal -75% | ACHN renal 6.37% | A498 renal -9.88% | CCRF-CEM leukemia 0.574% | MOLT-4 leukemia -30% | SR leukemia 5.79% | OVCAR-8 ovarian -11.9% | OVCAR-4 ovarian -67.7% | SK-OV-3 ovarian -9.56% | OVCAR-3 ovarian -14.6% | HS 578T breast -21.8%
inactive: EKVX NSCLC 11.2% | UO-31 renal 15.1% | TK-10 renal 18.7% | CAKI-1 renal 24.7% | RPMI-8226 leukemia 66.2% | OVCAR-5 ovarian 87.7% | IGROV1 ovarian 17.1% | NCI/ADR-RES ovarian 75.1%

Cc1ccc2c(c1)O/C(=C\c1cccc(OCC(=O)c3ccccc3)c1)C2=O
inactive: SK-MEL-2 melanoma 70% | EKVX NSCLC 95.5% | SN12C renal 107% | UO-31 renal 78.4% | TK-10 renal 133% | ACHN renal 103% | CAKI-1 renal 85.1% | A498 renal 106% | CCRF-CEM leukemia 129% | SR leukemia 44.9% | RPMI-8226 leukemia 188% | OVCAR-8 ovarian 91.7% | OVCAR-5 ovarian 109% | OVCAR-4 ovarian 104% | SK-OV-3 ovarian 108% | IGROV1 ovarian 95.5% | OVCAR-3 ovarian 118% | HS 578T breast 96.6% | NCI/ADR-RES ovarian 101%
active: MOLT-4 leukemia -34.3%

CCOC(=O)Cc1cnn(C)c1NC(=O)c1ccc(Cl)cc1NC(C)=O
inactive: SK-MEL-2 melanoma 84.6% | EKVX NSCLC 76.3% | SN12C renal 94.8% | UO-31 renal 91.6% | TK-10 renal 78.8% | ACHN renal 111% | CAKI-1 renal 64.8% | A498 renal 105% | CCRF-CEM leukemia 97.8% | MOLT-4 leukemia 102% | SR leukemia 104% | RPMI-8226 leukemia 102% | OVCAR-8 ovarian 99.8% | OVCAR-5 ovarian 99.3% | OVCAR-4 ovarian 110% | SK-OV-3 ovarian 102% | IGROV1 ovarian 105% | OVCAR-3 ovarian 108% | NCI/ADR-RES ovarian 106%

CCOC(=O)C(CC)n1c(=O)c2cc(OC)c(OC)cc2c2cnc3[nH]ccc3c21 (stereo unspecified)
active: A498 renal -9.97%
inactive: SK-MEL-2 melanoma 103% | EKVX NSCLC 76.4% | SN12C renal 64.9% | UO-31 renal 37% | TK-10 renal 74.2% | ACHN renal 61.8% | CAKI-1 renal 59% | CCRF-CEM leukemia 81.1% | MOLT-4 leukemia 53.6% | RPMI-8226 leukemia 70.1% | OVCAR-8 ovarian 80% | OVCAR-5 ovarian 63.8% | OVCAR-4 ovarian 93.3% | SK-OV-3 ovarian 58.5% | IGROV1 ovarian 19.7% | OVCAR-3 ovarian 76.3% | HS 578T breast 41.7% | NCI/ADR-RES ovarian 73.3%

CC(C)CC(CC1=CCC2CC1C2(C)C)C1=C(O)C(C)(C)C(=O)C(C)(C)C1=O (stereo unspecified)
inactive: EKVX NSCLC 20% | TK-10 renal 15.6% | OVCAR-5 ovarian 22.7% | OVCAR-4 ovarian 32.5% | IGROV1 ovarian 39% | OVCAR-3 ovarian 16.2%
active: SK-MEL-2 melanoma -18.2% | SN12C renal 3.56% | UO-31 renal 8.44% | ACHN renal 3.98% | CAKI-1 renal 6.44% | A498 renal -17.9% | CCRF-CEM leukemia 1.78% | MOLT-4 leukemia -24% | RPMI-8226 leukemia -26.4% | OVCAR-8 ovarian 5.12% | SK-OV-3 ovarian -12.6% | HS 578T breast 6.67% | NCI/ADR-RES ovarian 7.18%

CC[C@H](Nc1nc(N)nc(C)c1C#N)c1nc2cccc(NCc3ccc(C(=O)NO)cc3)c2c(=O)n1-c1ccccc1
inactive: SK-MEL-2 melanoma 27.8% | EKVX NSCLC 35.6% | SN12C renal 11.4% | CAKI-1 renal 13.2% | OVCAR-5 ovarian 16.8% | OVCAR-4 ovarian 15.5% | NCI/ADR-RES ovarian 74.7%
active: UO-31 renal 4.77% | TK-10 renal 1.89% | ACHN renal 4.61% | A498 renal -38.6% | CCRF-CEM leukemia 0.318% | MOLT-4 leukemia 0.225% | RPMI-8226 leukemia 4.78% | OVCAR-8 ovarian -25.7% | SK-OV-3 ovarian -12% | IGROV1 ovarian -50.5% | OVCAR-3 ovarian 0.5% | HS 578T breast -8.46%

O=C1c2c[n+](Cc3ccccc3)ccc2-c2nc3ccccc3c3ccnc1c23
active: SK-MEL-2 melanoma -53.6% | EKVX NSCLC -1.66% | SN12C renal -74.2% | UO-31 renal -21.8% | TK-10 renal -20.2% | ACHN renal -13% | A498 renal -56.1% | CCRF-CEM leukemia -13.1% | MOLT-4 leukemia -17.2% | SR leukemia -8.84% | RPMI-8226 leukemia -25.2% | OVCAR-5 ovarian -11% | OVCAR-4 ovarian -38.7% | SK-OV-3 ovarian -13% | IGROV1 ovarian -46.1% | OVCAR-3 ovarian -66.8% | HS 578T breast -18.8%
inactive: CAKI-1 renal 13.8% | NCI/ADR-RES ovarian 75.9%

O=C(Nc1ccc(Oc2ccc(F)cc2)c(Cl)c1)c1cccnc1
inactive: SK-MEL-2 melanoma 91.3% | EKVX NSCLC 81.9% | SN12C renal 95.8% | UO-31 renal 80.9% | TK-10 renal 97.7% | ACHN renal 99.5% | CAKI-1 renal 86.9% | A498 renal 70.8% | CCRF-CEM leukemia 101% | MOLT-4 leukemia 105% | SR leukemia 75.1% | RPMI-8226 leukemia 87.3% | OVCAR-8 ovarian 98.6% | OVCAR-5 ovarian 99.9% | OVCAR-4 ovarian 85.2% | SK-OV-3 ovarian 110% | OVCAR-3 ovarian 85.8% | HS 578T breast 91.5% | NCI/ADR-RES ovarian 85.1%

C[C@@H]1CC[C@@H]2[C@@H]1[C@H](OC(=O)/C=C/c1ccccc1)[C@]1(c3ccccc3)C[C@@H](OC(=O)CO)[C@@]2(C)O1
active: UO-31 renal -68.1% | ACHN renal 4.8% | A498 renal -22.3% | HS 578T breast -20%
inactive: SK-MEL-2 melanoma 97.7% | EKVX NSCLC 88.4% | SN12C renal 21.8% | TK-10 renal 98.6% | CAKI-1 renal 15.4% | CCRF-CEM leukemia 93% | MOLT-4 leukemia 92.1% | RPMI-8226 leukemia 97.7% | OVCAR-8 ovarian 54.3% | OVCAR-5 ovarian 99.8% | OVCAR-4 ovarian 103% | SK-OV-3 ovarian 96.1% | IGROV1 ovarian 93.6% | OVCAR-3 ovarian 103% | NCI/ADR-RES ovarian 62.1%

CC[C@H](Nc1cc(C)nc(N)n1)c1nc2cccc(NCc3ccc(C(=O)NO)cc3)c2c(=O)n1-c1ccccc1
active: A498 renal -3.63% | CCRF-CEM leukemia -11% | MOLT-4 leukemia -9.86% | RPMI-8226 leukemia -17.9% | IGROV1 ovarian -4.45%
inactive: SK-MEL-2 melanoma 33.1% | EKVX NSCLC 64.3% | SN12C renal 29% | UO-31 renal 80.1% | TK-10 renal 32.1% | ACHN renal 79.9% | CAKI-1 renal 71.8% | OVCAR-8 ovarian 17.7% | OVCAR-5 ovarian 32.3% | OVCAR-4 ovarian 49.3% | SK-OV-3 ovarian 29.8% | OVCAR-3 ovarian 16.4% | HS 578T breast 32.1% | NCI/ADR-RES ovarian 90.6%

Cc1nn(-c2ccccc2)c2nc(C)n(-c3ccc(Br)cc3)c(=O)c12
inactive: SK-MEL-2 melanoma 26.6% | EKVX NSCLC 32.1% | SN12C renal 48.6% | UO-31 renal 34.1% | TK-10 renal 53.1% | ACHN renal 44.8% | CAKI-1 renal 26.9% | CCRF-CEM leukemia 13.6% | MOLT-4 leukemia 19.8% | OVCAR-8 ovarian 25.9% | OVCAR-5 ovarian 36.3% | OVCAR-4 ovarian 40.1% | SK-OV-3 ovarian 41.7% | IGROV1 ovarian 30.6% | HS 578T breast 15%
active: A498 renal -30.4% | RPMI-8226 leukemia 9.81% | OVCAR-3 ovarian -31.7% | NCI/ADR-RES ovarian 3.19%

O=C1C(Cl)=C(Cl)C(=O)c2c1nc1n2CCCC1
inactive: SK-MEL-2 melanoma 88.1% | EKVX NSCLC 95.9% | SN12C renal 96.5% | UO-31 renal 88.8% | TK-10 renal 60% | CAKI-1 renal 100% | A498 renal 76.2% | CCRF-CEM leukemia 11.7% | RPMI-8226 leukemia 99.3% | OVCAR-8 ovarian 100% | OVCAR-5 ovarian 116% | OVCAR-4 ovarian 117% | SK-OV-3 ovarian 90.8% | IGROV1 ovarian 104% | OVCAR-3 ovarian 82.5% | HS 578T breast 105% | NCI/ADR-RES ovarian 93.5%
active: ACHN renal -8.54% | MOLT-4 leukemia 9.16%

O=C(Cn1cc(CN2C(=O)c3ccccc3S2(=O)=O)nn1)Nc1ccc([N+](=O)[O-])cc1Cl
inactive: SK-MEL-2 melanoma 91.9% | EKVX NSCLC 103% | SN12C renal 94.3% | UO-31 renal 82.7% | TK-10 renal 112% | ACHN renal 95.3% | CAKI-1 renal 91.8% | A498 renal 103% | CCRF-CEM leukemia 93.4% | MOLT-4 leukemia 96.5% | RPMI-8226 leukemia 107% | OVCAR-8 ovarian 95.3% | OVCAR-5 ovarian 113% | OVCAR-4 ovarian 115% | SK-OV-3 ovarian 73.5% | IGROV1 ovarian 103% | OVCAR-3 ovarian 105% | HS 578T breast 92.9% | NCI/ADR-RES ovarian 89.3%

C[C@@H]1CC[C@@H]2[C@@H]1[C@H](OC(=O)/C=C/c1ccccc1)[C@]1(C3CCCCC3)C[C@@H](OC(=O)CO)[C@@]2(C)O1
inactive: SK-MEL-2 melanoma 92.3% | EKVX NSCLC 68.6% | SN12C renal 16.6% | TK-10 renal 93.1% | ACHN renal 14.8% | CAKI-1 renal 16.4% | CCRF-CEM leukemia 62.8% | MOLT-4 leukemia 61.6% | RPMI-8226 leukemia 44.9% | OVCAR-8 ovarian 45.2% | OVCAR-5 ovarian 96% | OVCAR-4 ovarian 74.8% | SK-OV-3 ovarian 81.4% | IGROV1 ovarian 81.3% | OVCAR-3 ovarian 75.1% | NCI/ADR-RES ovarian 51.1%
active: UO-31 renal -51.7% | A498 renal -31.7% | HS 578T breast -22.4%

COc1ccc(CNc2nccnn2)cc1
inactive: SK-MEL-2 melanoma 108% | EKVX NSCLC 99.1% | SN12C renal 108% | UO-31 renal 100% | TK-10 renal 93.4% | ACHN renal 98% | CAKI-1 renal 97.8% | A498 renal 90.2% | CCRF-CEM leukemia 114% | MOLT-4 leukemia 47.7% | SR leukemia 52.1% | RPMI-8226 leukemia 108% | OVCAR-5 ovarian 96.4% | OVCAR-4 ovarian 111% | SK-OV-3 ovarian 109% | IGROV1 ovarian 101% | OVCAR-3 ovarian 105% | HS 578T breast 111% | NCI/ADR-RES ovarian 99.4%
